# Screening results from PubChem.
# Sampled rows, rich in hits. Any-hit rate of the full collection: about 12%.
# TDP1 block = TDP1 (human) enzyme inhibition; AID 485290; Potency, µM (titrated, usually from 130 µM), hits mostly inhibitors; recombinant TDP1, AlphaScreen DNA substrate cleavage; 350,000 tested, 0.28% active; further: nearly all actives have a fitted effect of over 40% in size
#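 Steps: enzyme plus compound, 15 min RT; add biotin/phosphotyrosine-FITC oligonucleotide (15 nM final), react 5 min; add donor/acceptor beads (10 ug/ml final), 10 min; read AlphaScreen. Tdp1 at 1 nM final.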
# G9a inh = G9a (human) methyltransferase inhibition; Q96KQ7; G9a H3K9 monomethylation, AlphaScreen, 2 h; Potency, µM (titrated, usually from 102 µM), actives largely listed as inhibitors; 350,000 tested, 8.8% active; AID 504332; further: nearly all actives have a fitted effect of over 75% in size
# Target sequence (Q96KQ7 913-1193 limits assumed): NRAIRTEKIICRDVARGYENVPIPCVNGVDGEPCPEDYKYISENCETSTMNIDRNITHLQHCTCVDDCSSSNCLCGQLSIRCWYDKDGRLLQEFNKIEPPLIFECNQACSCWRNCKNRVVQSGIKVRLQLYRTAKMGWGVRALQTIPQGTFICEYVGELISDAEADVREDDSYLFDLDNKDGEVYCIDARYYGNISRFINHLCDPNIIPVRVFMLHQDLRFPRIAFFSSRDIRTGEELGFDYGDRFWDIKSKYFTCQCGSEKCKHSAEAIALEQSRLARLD
#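 AlphaScreen read-out: biotin-H3K9 peptide (500 nM) methylation by 20 nM enzyme with 20 uM SAM, 2 h at room temperature after 15 min compound preincubation; anti-monomethyl H3K9 antibody plus donor/acceptor beads, 10 min dark.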
# BAZ2B inh = blocks human BAZ2B. Q9UIF8. AlphaScreen BAZ2B-H3K14Ac peptide displacement. Potency, µM (titrated, usually from 114 µM), most hits filed as inhibitors. 360,000 tested, 4.4% active. AID 504333; further: nearly all actives have a fitted effect of over 60% in size
#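 BAZ2B (50 nM) with biotin-H3(5-23)K14Ac peptide (50 nM) in PBS pH 7.4, 0.01% Tween-20, preformed 30 min, then compound 30 min at room temperature; top concentration 110uM. AlphaScreen streptavidin donor/nickel chelate acceptor beads (10 ug/mL final), 20 min dark, signal read.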
# Sfp PPTase inh = inhibitors of Bacillus subtilis Sfp phosphopantetheinyl transferase. Q9F4F7. Biochemical Sfp PPTase activity, qHTS. Potency, µM, hits mostly inhibitors. 310,000 tested, 3.5% active. AID 1490;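 further: the enzyme is Sfp with the accession as filed and its product quenches rhodamine fluorescence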
#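 With Hepes-Na pH 7.6 buffer containing 10 mM MgCl2, Sfp (15 nM) modified BHQ-2-YbbR (12.5 uM) using rhodamine-CoA (5 uM). Two reads 30 minutes apart at 525/598 nm yielded each well's rate.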
# JMJD2A Tudor = blocks the human JMJD2A Tudor domain; AlphaScreen JMJD2A-Tudor / H3K4me3 peptide binding; 390,000 tested, 4.4% active; AID 504339; Potency, µM (series often up to 114 µM), hits mostly inhibitors; O75164; further: nearly all actives have a fitted effect of over 50% in size
# HP1b chromo inh = HP1-beta chromodomain-methylated histone interaction inhibition; P83916; AID 540317; 390,000 tested, 0.56% active; AlphaScreen HP1-beta / biotin-H3K9me3 peptide binding; Potency, µM (doses to about 114 µM), actives largely listed as inhibitors; further: nearly all actives have a fitted effect of over 70% in size
# Target sequence (P83916 whole entry, looked up): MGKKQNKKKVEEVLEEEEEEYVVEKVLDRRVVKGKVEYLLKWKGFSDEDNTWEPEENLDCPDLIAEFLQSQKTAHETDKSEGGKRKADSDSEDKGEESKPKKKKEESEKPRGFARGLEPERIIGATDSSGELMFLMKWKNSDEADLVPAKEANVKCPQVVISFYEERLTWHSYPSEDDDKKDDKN
#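 AlphaScreen: HP1-beta (50 nM) preformed 30 min with biotin-H3(1-18)K9me3 peptide (50 nM) in PBS pH 7.4, 0.01% Tween-20. Compound added for 30 min at RT, then streptavidin donor/nickel chelate acceptor beads (10 ug/mL) for 30 min.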
# Hits are given with their value; i = inactive; ? = inconclusive; nt = no result shown; [ ] = dose if it differs, or a comment. The call rests on the fitted dose curve; in most records, active means well fitted curve in the direction sought with a large enough effect; inconclusive means small, poorly fitted or top-dose-only effect, or another doubt; inactive means no such curve, though single readings can be large; an effect the other way counts as inactive or inconclusive.
SMILES,TDP1 block,G9a inh,BAZ2B inh,Sfp PPTase inh,JMJD2A Tudor,HP1b chromo inh
CC(C)C/C(O)=C/c1nc2cc(Cl)ccc2oc1=O,i,35µM,?,56µM,?,i
O=C(CN1CCOCC1)NNc1nc(-c2ccccc2)c2cc(Br)ccc2n1,i,i,i,i,i,i
COc1ccc(NC(=O)N2CCCC3(CCNCC3)C2)cc1,nt,i[12.7 µM],nt,i,nt,nt
Cn1cc(C(=O)Nc2ccc(Cl)c(Cl)c2)cn1,nt,nt,nt,nt,i,i
CC(C)C[C@@H](CO)N1CCN(C)CCC1=O,nt,i,i,i,i,i
Cc1onc(C(=O)Nc2c(C)n(C)n(-c3ccccc3)c2=O)c1[N+](=O)[O-],nt,nt,?,79.4µM,i,i
CCc1cccc(C)c1Nc1c(-c2ccc(N3CCOCC3)cc2)nc2ncccn12,i,10µM,28µM,nt,40µM,?
Cc1c(Cl)cccc1NS(=O)(=O)c1ccc2c(c1)C1C=CCC1C(c1ccc(C(=O)O)cc1)N2 (centres undefined),nt,2.82µM,44.7µM,?,56.2µM,50.1µM
COc1ccc(OCC(=O)Nc2ccc(Cl)cc2)cc1,i,nt,i,i,i,i
O=c1c2c([nH]c3ccc(Br)cc13)CCCC2,i,?,i,i,i,i
O=[N+]([O-])c1ccccc1CNC1CCCc2ccccc21 (centres undefined),i,?,56.2µM,i,28.2µM,?
COc1ccc(NCC(=O)N/N=C(\C)c2cc3ccccc3o2)cc1,i,16µM,35µM,i,?,i
COc1ccc(/C=C/C(=O)c2ccc[nH]2)c(OC)c1OC,i,i,i,i,i,i
Cc1nc2ccccc2n1/C(=N\S(=O)(=O)c1ccccc1)c1ccccc1,i,50µM,i,i,i,i
COC(=O)c1ccc(C(=O)OC)c(NC(=S)N2CCN(C(=O)C3CCCO3)CC2)c1 (centres undefined),i,i,i,i,i,i
O=C(Nc1ccccc1F)c1cc(-c2ccco2)nc2ccccc12,nt,nt,nt,nt,?,i
CN(C)c1ccc(CNCCC(Cc2ccccc2)c2ccco2)cc1 (centres undefined),i,22.4µM,22.4µM,44.7µM,20µM,?
CCN(C(=O)CSc1nc(-c2ccc(C(C)C)cc2)no1)c1ccccc1,i,i,i,nt,i,i
O=C1CCCc2[nH]c(-c3ccccc3)nc21,i,nt,?,i,i,i
O=C(Cc1ccc(S(=O)(=O)N2CCOCC2)s1)Nc1nc2c(s1)CCCC2,nt,nt,17.8µM,i,56.2µM,?
COc1ccc(O)c(-c2cc(-c3cccs3)[nH]n2)c1,i,i,71µM,i,i[11.4 µM],i
CCCCC(=O)NNC(=S)NC(=O)CCC,i,10µM,i,79µM,50µM,i
COc1ccc(-c2cnnn2-c2ccc([N+](=O)[O-])cc2)cc1,i,i,?,i,i,i
CCN(C(=O)COC(=O)CCn1c(C)csc1=O)c1c(N)n(Cc2ccccc2)c(=O)[nH]c1=O,i,i[12.7 µM],i,nt,i,i
N/C(Cn1cncn1)=N\NC(=O)c1ccc(Cl)cc1Cl,i,8.9µM,i,i,13µM,?
SMILES,TDP1 block,G9a inh,BAZ2B inh,Sfp PPTase inh,JMJD2A Tudor,HP1b chromo inh
COc1ccc(C(=O)Sc2nncc3ccccc23)cc1,i,22µM,71µM,50µM,?,i
CCOc1ccc(C(=O)Cc2ccccc2)cc1,nt,nt,nt,nt,i,i
COc1cccc(-n2nnnc2SCC(=O)Nc2ccc(NC(C)=O)cc2)c1,nt,i,i,i,?,i
COc1cccc(NC(=O)c2ccc3nc(Cc4ccccc4)oc3c2)c1,i,i,i,nt,i,i
CC(=O)Oc1ccc2c(c1)CCC1C2CC[C@]2(C)C(=O)CCC12 (some centres undefined),i,i[2.33 µM],nt,i,nt,nt
CC(NCCc1ccc(S(N)(=O)=O)cc1)C(=O)NCCc1ccc(F)cc1 (centres undefined),nt,i,50.1µM,i,25.1µM,?
